According to PubChem BioAssay (NCATS):
Several values for one entry are separate records, joined by “and”; a condition that tells them apart may be missing. Identical values can stand only once. Inconclusive results are not listed. Activity calls are given as the source filed them. Unless noted, calls come from the whole dose curve; as a rule, active = well fitted curve in the direction sought with a large enough effect; inconclusive = small, poorly fitted or top-dose-only effect, or another doubt; inactive = no such curve, though single readings can be large; an effect the other way counts as inactive or inconclusive.

How the values were obtained:
[1] = target: Cytochrome P450 2C9 (Homo sapiens) (UniProt P11712); experiment: Cytochrome P450 family 2 subfamily C member 9 (CYP2C9) small molecule antagonists: luciferase biochemical (cell-free) qHTS assay (AID 1645842; active = well fitted curve in the direction sought with a large enough effect in the repeat runs; an effect the other way counts as inactive or inconclusive; note: nearly all actives have a fitted effect of over 55% in size)
Outline: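 P450-Glo CYP2C9 system: proluciferin substrate with enzyme in mix containing 0.4% BSA, 10 min at room temperature, then NADPH regeneration solution added and incubated 1 h at 37C. Detection reagent stopped reaction; luminescence read after 20 min as RLU.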

[2] = Primary qHTS for inhibitors of nuclear receptor binding SET domain protein 2 (NSD2) in an isogenic RCH-ACV NSD2 p.E1099K mutant (9B) (AID 1645876); note: nearly all actives have a fitted effect of over 70% in size
[3] = Primary qHTS for inhibitors of nuclear receptor binding SET domain protein 2 (NSD2) in an RCH-ACV wild type WT cells (2C) (AID 1645877); note: nearly all actives have a fitted effect of over 70% in size
Potency is the fitted concentration of half-maximal effect.

Chain of Cytochrome P450 2C9 (Homo sapiens) (P11712 whole entry, looked up): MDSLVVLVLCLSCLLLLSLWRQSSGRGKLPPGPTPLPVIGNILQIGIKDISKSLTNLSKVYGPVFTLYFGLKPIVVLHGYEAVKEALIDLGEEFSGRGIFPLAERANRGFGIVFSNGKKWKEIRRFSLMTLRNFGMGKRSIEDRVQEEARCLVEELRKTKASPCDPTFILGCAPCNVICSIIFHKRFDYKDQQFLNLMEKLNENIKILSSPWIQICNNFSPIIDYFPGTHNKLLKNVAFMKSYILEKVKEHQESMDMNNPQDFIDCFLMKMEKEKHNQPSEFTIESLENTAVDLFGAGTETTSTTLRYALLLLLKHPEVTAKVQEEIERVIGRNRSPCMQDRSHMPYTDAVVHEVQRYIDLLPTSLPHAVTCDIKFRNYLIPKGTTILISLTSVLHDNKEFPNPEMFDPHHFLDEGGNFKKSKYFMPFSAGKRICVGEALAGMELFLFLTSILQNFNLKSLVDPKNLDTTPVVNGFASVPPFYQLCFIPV

Structure (SMILES)	Potency [1]	Potency [2]	Potency [3]
C=CC(=O)Nc1ccc2ncnc(Nc3cccc(Br)c3)c2c1	3.38 µM (active)	4.68 µM (active)	4.17 µM (active)
O=C(NNc1nc2cc(F)ccc2n2cccc12)c1cnccn1	inactive	0.817 µM (active)	0.916 µM (active)
CCN(Cc1ccccc1)C(=O)Cn1c(=O)n(C)c2cnc(-c3ccccc3)nc21	19 µM (active)	inactive	inactive
CCc1ccccc1OC[C@@H](O)CN[C@H]1CCCc2ccccc21	inactive	16.3 µM (active)	10.3 µM (active)
Nc1nc2c(cnn2CCCc2ccc(O)cc2)c2nc(-c3ccco3)nn12	3.01 µM (active)	inactive	inactive
Cn1c(=O)c(F)c(Nc2ccc(I)cc2F)c2c(=O)n(CC(O)CO)cnc21 (configuration not stated)	9.52 µM (active)	23 µM (active)	23.1 µM (active)
Cn1ncc(Cl)c1-c1cc(C(=O)N[C@H](CN)Cc2ccc(F)c(F)c2)sc1Cl	13.5 µM (active)	1.63 µM (active) and 1.05 µM (active)	2.05 µM (active) and 1.05 µM (active)
N#Cc1ccc2ncnc(NCCc3ccccc3)c2c1	26.8 µM (active)	6.49 µM (active)	4.09 µM (active)
CC(C)(C)c1ccc(C(=O)Nc2cn3cc(-n4ccnc4)ccc3n2)cc1	7.56 µM (active)	inactive	inactive
CC1=C(C(=O)OC2CCCCC2)C(c2ccc([N+](=O)[O-])cc2)C2=C(CC(C)(C)CC2=O)N1 (configuration not stated)	12 µM (active)	inactive	inactive
O=C(Nc1ccc(Cl)cc1)c1ccccc1NCc1ccncc1	0.0379 µM (active)	10.3 µM (active)	18.3 µM (active)
COCc1c(Cl)ccc2c1CC[C@H]2c1ncc[nH]1	21.3 µM (active)	inactive	inactive
COc1c(C)cnc(Cn2cc(C#CCC(C)(C)O)c3c(Cl)nc(N)nc32)c1C	2.39 µM (active)	0.129 µM (active)	0.145 µM (active)
CCOC(=O)c1ccc(OCCC2CCN(c3ccc(C)nn3)CC2)cc1	19 µM (active)	inactive	inactive
O=S(=O)(NCc1cccc2ccccc12)c1cc(Cl)c(Oc2cccc(N3CCNCC3)c2)s1	1.69 µM (active)	7.28 µM (active)	5.78 µM (active)
CC1(C(=O)Nc2ccc(F)nc2)CCCN1c1nc(Nc2cc(C3CC3)[nH]n2)c2cccn2n1 (configuration not stated)	10.7 µM (active)	1.29 µM (active)	0.649 µM (active)
CCOC(=O)N1CCC(N2CCC[C@@H](NC(=O)c3ccccc3C)C2)CC1	inactive	inactive	inactive
Oc1cccc(-c2c3nc(c(-c4cccc(O)c4)c4ccc([nH]4)c(-c4cccc(O)c4)c4nc(c(-c5cccc(O)c5)c5ccc2[nH]5)CC4)C=C3)c1	11 µM (active)	8.41 µM (active)	8.41 µM (active)
O=C(NCCN1CCN(c2cccc3c2OCCO3)CC1)c1ccc(F)cc1	19 µM (active)	inactive	inactive
CCOC(=O)c1cnn(-c2ccccc2)c1NC(=O)c1cc2nc(-c3ccco3)cc(C(F)(F)Cl)n2n1	3.38 µM (active)	inactive	inactive
O=C(Nc1ccc(-c2ccnc(Nc3ccc(N4CCOCC4)cc3)n2)cc1)C1CCCN1 (configuration not stated)	2.13 µM (active)	4.61 µM (active)	4.11 µM (active)
COc1ccc(C(=O)Nc2c(Cl)cncc2Cl)cc1OC1CCCC1	6.74 µM (active)	inactive	inactive
C#CC(=O)N(c1ccc(OC)cc1OC)C(C(=O)NCC(=O)OCC)c1cccs1 (configuration not stated)	12 µM (active)	0.183 µM (active)	0.0649 µM (active)
Fc1ccc(-c2nc(C3CCNCC3)sc2-c2ccnc(NC3CC3)n2)cc1	16.9 µM (active)	8.17 µM (active)	6.49 µM (active)
CC(C)(C)c1ccc(-c2nc3c(N4CCN(Cc5ccc6nccnc6c5)CC4)cccc3[nH]2)cc1	2.13 µM (active)	9.16 µM (active)	11.5 µM (active)
Cc1cn2cc(C(=O)N(C)CCO)cc(NC3CCOc4cccc(C)c43)c2n1 (configuration not stated)	19 µM (active)	inactive	inactive
CC[C@@H](Nc1c(Nc2cccc(C(=O)N(C)C)c2O)c(=O)c1=O)c1cc(C(C)C)co1	5.35 µM (active)		16.3 µM (active)
COc1nc2ccc(Br)cc2cc1[C@@H](c1ccccc1)[C@@](O)(CCN(C)C)c1cccc2ccccc12	3.79 µM (active)		14.5 µM (active)
